The values that follow come from ChEMBL document CHEMBL1961873, “Compounds: GSK PKIS; Assays: Nanosyn kinase panel” (2012).

Experiment [1] concerns Proto-oncogene tyrosine-protein kinase receptor Ret (Homo sapiens), P07949 [Y791F]. The settings on record: at 1 µM.
For experiment [2], the target named is Macrophage-stimulating protein receptor (Homo sapiens) (UniProt Q04912). The settings on record: at 0.1 µM.
For experiment [3] the target is unchanged. The settings on record: at 1 µM.
Experiment [4] has as its target Proto-oncogene tyrosine-protein kinase ROS (Homo sapiens) (UniProt P08922). The settings on record: at 0.1 µM.
For experiment [5] the target is unchanged. The settings on record: at 1 µM.
The target in experiment [6] is Proto-oncogene tyrosine-protein kinase Src (Homo sapiens) (UniProt P12931). The settings on record: at 0.1 µM.
Chain of Proto-oncogene tyrosine-protein kinase Src (Homo sapiens) (P12931 2-536 limits assumed): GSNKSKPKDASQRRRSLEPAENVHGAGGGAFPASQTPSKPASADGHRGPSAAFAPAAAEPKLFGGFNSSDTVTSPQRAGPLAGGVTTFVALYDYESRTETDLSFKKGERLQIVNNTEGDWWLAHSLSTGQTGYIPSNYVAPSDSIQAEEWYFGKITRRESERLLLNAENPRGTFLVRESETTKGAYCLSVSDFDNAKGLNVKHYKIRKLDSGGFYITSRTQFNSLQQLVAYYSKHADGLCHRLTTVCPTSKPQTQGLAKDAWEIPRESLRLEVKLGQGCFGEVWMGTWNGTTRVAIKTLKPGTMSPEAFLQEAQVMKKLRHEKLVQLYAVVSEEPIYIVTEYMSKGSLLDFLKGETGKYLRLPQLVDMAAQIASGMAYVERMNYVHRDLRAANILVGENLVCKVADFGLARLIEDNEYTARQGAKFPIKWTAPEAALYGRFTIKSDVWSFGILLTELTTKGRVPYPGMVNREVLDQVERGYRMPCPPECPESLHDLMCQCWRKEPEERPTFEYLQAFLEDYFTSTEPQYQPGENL
For experiment [7] the target is unchanged. The settings on record: at 1 µM.
In experiment [8] the target is Tyrosine-protein kinase Srms (Homo sapiens) (UniProt Q9H3Y6). The settings on record: at 0.1 µM.
Chain of Tyrosine-protein kinase Srms (Homo sapiens) (Q9H3Y6 whole entry): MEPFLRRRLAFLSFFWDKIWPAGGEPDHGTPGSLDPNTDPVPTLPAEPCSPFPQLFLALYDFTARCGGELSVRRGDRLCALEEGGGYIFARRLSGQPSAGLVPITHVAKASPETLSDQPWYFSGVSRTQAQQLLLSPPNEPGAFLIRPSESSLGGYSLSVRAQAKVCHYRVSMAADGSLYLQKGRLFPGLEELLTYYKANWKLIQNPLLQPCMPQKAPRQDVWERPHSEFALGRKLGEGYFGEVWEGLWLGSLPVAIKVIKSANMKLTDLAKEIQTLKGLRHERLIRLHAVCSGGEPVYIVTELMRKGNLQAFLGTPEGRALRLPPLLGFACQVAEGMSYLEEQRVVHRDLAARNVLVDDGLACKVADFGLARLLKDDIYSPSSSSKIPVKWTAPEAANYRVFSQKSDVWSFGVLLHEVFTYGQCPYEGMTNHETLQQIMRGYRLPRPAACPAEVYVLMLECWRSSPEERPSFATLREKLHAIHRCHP
Experiment [9] has the same target. The settings on record: at 1 µM.
Experiment [10] concerns the target Tyrosine-protein kinase SYK (Homo sapiens) (UniProt P43405). The settings on record: at 0.1 µM.
Experiment [11] has the same target. The settings on record: at 1 µM.
In experiment [12] the target is T1, Tyrosine-protein kinase Tec (Homo sapiens) (UniProt P42680).
T1 sequence (whole entry): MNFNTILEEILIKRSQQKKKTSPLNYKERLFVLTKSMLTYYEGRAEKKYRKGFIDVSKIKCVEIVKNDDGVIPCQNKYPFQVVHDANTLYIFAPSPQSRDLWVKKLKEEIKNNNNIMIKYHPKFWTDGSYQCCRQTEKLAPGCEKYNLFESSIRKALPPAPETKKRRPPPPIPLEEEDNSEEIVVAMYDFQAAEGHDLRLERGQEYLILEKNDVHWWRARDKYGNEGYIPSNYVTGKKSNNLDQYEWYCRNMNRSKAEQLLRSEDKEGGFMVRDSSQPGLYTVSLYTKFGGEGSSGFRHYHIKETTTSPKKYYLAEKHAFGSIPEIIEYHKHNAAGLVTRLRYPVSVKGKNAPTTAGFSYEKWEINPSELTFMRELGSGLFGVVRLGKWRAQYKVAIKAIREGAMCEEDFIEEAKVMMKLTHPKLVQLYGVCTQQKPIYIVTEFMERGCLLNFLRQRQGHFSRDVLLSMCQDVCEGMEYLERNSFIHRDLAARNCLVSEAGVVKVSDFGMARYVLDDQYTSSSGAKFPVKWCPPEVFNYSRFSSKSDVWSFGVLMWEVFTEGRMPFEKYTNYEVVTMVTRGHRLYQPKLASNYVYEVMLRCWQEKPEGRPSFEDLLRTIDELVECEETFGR
The settings on record: at 0.1 µM.

Experiment [13] deals with T1, Tyrosine-protein kinase Tec (Homo sapiens). The settings on record: at 1 µM.
For experiment [14], the target named is Angiopoietin-1 receptor (Homo sapiens) (UniProt Q02763). The settings on record: at 0.1 µM.
For experiment [15] the target is unchanged. The settings on record: at 1 µM.
The target of experiment [16] is T2, Non-receptor tyrosine-protein kinase TNK1 (Homo sapiens) (UniProt Q13470).
T2 sequence (whole entry): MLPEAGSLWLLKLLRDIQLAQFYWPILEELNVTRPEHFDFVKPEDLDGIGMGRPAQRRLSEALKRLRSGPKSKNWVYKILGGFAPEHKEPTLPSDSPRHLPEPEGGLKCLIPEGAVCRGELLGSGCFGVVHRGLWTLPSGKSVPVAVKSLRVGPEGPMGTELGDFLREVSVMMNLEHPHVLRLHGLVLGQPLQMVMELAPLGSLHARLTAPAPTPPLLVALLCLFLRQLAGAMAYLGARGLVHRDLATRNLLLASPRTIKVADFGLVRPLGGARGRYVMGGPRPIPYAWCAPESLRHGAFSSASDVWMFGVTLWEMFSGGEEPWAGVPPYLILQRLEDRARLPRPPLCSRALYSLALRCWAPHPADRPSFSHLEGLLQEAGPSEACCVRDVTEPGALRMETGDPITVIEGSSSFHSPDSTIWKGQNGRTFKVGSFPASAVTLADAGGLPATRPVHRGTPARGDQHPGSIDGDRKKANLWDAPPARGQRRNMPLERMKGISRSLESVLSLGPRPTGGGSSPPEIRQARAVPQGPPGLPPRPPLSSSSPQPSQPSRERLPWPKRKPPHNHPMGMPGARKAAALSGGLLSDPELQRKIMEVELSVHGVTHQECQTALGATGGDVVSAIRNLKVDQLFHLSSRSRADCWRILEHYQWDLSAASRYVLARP
The settings on record: at 0.1 µM.

Experiment [17] concerns the target T2, Non-receptor tyrosine-protein kinase TNK1 (Homo sapiens). The settings on record: at 1 µM.
For experiment [18], the target named is Activated CDC42 kinase 1 (Homo sapiens) (UniProt Q07912). The settings on record: at 0.1 µM.
The target is the same in experiment [19]. The settings on record: at 1 µM.
In experiment [20] the target is High affinity nerve growth factor receptor (Homo sapiens) (UniProt P04629). The settings on record: at 0.1 µM.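 Also: each value is a mean of replicate percent inhibition readings against TRKA kinase.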
Chain of High affinity nerve growth factor receptor (Homo sapiens) (P04629 33-796 limits assumed): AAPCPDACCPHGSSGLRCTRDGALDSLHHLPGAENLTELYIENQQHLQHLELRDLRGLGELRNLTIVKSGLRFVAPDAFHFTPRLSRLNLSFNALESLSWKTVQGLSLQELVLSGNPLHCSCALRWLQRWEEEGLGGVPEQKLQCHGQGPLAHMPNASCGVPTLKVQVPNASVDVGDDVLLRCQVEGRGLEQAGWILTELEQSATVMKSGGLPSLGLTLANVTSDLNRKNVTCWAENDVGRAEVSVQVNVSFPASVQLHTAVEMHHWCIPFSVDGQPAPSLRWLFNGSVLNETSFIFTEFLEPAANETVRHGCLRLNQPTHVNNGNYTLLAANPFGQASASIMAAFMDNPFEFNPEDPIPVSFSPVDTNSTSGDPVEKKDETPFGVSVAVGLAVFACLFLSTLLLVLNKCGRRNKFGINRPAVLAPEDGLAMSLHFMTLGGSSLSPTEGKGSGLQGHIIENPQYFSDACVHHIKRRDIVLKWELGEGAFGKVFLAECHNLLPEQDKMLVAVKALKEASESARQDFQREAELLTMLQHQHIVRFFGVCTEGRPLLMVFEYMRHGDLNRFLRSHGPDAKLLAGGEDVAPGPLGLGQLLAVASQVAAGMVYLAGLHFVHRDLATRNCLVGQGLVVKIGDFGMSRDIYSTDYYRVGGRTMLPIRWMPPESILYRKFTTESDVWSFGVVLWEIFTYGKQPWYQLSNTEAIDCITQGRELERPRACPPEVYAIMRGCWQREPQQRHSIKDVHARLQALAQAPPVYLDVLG

Chain of Proto-oncogene tyrosine-protein kinase ROS (Homo sapiens) (P08922 whole entry): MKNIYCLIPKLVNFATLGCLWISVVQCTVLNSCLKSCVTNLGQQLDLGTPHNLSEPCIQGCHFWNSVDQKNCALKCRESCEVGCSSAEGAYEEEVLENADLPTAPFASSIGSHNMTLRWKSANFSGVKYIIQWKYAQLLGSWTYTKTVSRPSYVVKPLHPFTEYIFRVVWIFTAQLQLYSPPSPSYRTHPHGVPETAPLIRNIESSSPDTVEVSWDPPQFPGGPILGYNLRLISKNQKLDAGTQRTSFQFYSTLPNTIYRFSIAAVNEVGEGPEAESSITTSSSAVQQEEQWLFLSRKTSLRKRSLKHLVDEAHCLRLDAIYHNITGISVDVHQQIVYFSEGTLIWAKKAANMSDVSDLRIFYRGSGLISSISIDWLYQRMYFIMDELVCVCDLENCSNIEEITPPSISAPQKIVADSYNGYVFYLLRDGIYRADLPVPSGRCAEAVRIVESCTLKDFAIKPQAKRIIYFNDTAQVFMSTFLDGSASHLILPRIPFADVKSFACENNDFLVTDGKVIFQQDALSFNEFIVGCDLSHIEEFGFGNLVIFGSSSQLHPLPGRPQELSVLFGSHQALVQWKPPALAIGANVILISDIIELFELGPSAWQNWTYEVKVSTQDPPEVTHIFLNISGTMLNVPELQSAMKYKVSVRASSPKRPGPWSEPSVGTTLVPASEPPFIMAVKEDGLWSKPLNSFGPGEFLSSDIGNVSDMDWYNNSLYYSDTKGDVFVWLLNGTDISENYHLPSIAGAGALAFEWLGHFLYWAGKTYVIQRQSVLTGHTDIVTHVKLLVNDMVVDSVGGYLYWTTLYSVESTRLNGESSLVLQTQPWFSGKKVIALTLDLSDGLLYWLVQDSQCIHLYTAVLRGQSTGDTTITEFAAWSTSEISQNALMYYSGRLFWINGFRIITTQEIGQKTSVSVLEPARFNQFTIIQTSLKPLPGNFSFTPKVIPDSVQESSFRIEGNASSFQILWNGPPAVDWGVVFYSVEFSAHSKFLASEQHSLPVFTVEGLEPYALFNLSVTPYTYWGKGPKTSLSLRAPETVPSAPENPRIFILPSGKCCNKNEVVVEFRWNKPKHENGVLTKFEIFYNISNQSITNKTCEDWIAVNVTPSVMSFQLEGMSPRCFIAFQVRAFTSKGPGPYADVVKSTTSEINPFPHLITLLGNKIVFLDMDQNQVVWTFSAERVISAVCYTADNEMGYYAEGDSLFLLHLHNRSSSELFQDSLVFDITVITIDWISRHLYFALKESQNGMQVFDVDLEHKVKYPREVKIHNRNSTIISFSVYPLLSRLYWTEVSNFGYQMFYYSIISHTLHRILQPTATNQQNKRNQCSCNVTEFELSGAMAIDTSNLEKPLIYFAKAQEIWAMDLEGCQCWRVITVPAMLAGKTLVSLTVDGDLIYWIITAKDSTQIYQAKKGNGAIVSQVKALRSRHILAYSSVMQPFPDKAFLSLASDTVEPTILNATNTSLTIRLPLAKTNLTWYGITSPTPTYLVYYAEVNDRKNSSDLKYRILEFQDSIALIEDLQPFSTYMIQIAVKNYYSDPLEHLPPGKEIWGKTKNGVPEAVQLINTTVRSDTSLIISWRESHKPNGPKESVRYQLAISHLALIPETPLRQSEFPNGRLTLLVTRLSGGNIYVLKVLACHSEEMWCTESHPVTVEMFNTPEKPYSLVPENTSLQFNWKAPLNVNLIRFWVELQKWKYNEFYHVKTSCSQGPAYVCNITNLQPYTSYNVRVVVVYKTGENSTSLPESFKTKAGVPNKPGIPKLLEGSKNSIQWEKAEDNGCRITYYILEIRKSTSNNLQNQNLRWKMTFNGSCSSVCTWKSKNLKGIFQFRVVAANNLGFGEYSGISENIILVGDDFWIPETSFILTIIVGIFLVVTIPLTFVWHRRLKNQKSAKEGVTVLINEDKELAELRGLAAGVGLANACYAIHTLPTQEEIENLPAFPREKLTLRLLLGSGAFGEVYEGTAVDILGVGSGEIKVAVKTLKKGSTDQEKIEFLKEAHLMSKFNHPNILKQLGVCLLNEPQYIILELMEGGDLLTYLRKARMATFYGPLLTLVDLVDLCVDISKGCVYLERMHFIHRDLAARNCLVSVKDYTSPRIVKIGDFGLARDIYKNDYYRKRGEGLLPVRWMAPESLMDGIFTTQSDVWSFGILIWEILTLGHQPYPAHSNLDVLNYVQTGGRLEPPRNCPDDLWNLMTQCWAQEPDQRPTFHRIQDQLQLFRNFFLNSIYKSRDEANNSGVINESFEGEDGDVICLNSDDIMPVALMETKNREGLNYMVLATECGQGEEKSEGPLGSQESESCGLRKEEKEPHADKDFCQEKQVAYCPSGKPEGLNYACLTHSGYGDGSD

With `Cc1nnc(-c2ccc(C)c(-c3ccc(C(=O)NCc4ccc(Cl)cc4)cc3)c2)o1`, the inhibition was 7.75% in [1]; 1.1% in experiment [2]; 2.52% in [3]; 4.75% in experiment [4]; 7.75% in experiment [5]; -1.25% in experiment [6]. The inhibition is 7.15% in experiment [7]; -2.08% in [8]; -0.92% in experiment [9]; -5.79% in experiment [10]; -1% in [11]; 0.01% in experiment [12]. Also, the inhibition in [13] was determined as 0.03%; in experiment [14], 4.45%; in experiment [15] it was 6.89%; in experiment [16], 0.68%; in [17], 5.31%; in experiment [18], 0.65%. Moreover, the inhibition in experiment [19] was 0.3%; in [20], 2.65%.
Turning to `C[C@@H](Oc1cc(-n2cnc3ccc(OC4CCN(C)CC4)cc32)sc1C(N)=O)c1ccccc1Cl`, the inhibition in experiment [1] is 22%; in experiment [2] it was 0.07%; in [3] it was 9.84%; in [4] it was 8.31%; in experiment [5] it was 15.5%; in [6], 10.3%. The inhibition in [7] was 18.7%; in experiment [8], -0.74%; in experiment [9], -2.64%; in experiment [10] it was -0.76%; in [11], 2.16%; in [12] it was 2.27%. The inhibition in [13] is 1.73%; in [14] it was 7.19%; in [15], 11.9%; in experiment [16] it was 3.41%; in experiment [17], 18.1%; in experiment [18] it was -0.17%. Further, the inhibition in experiment [19] is 1.13%; in experiment [20], 2.29%.
For the compound `CCc1cccc(CC)c1/C=C/c1cncc(C(=O)NC)c1`, the inhibition was 2.43% in experiment [1]; -0.25% in experiment [2]; 6% in experiment [3]; 2.24% in [4]; 4.93% in experiment [5]; 2.97% in experiment [6]. For the same compound, the inhibition in [7] is 10.2%; in experiment [8], 0.35%; in experiment [9], -0.17%; in [10], -3.77%; in experiment [11], -0.49%; in [12], 4.18%. Moreover, the inhibition in experiment [13] is 7.25%; in [14], 1.3%; in experiment [15], 3.17%; in experiment [16] it was 5.96%; in experiment [17], 10.2%; in experiment [18] it was 1.3%. Also, the inhibition in experiment [19] was found to be 2.37%; in [20] it was 1.94%.
Consider `NS(=O)(=O)c1ccc(N/N=C2\C(=O)Nc3ccc(-c4cnco4)cc32)cc1`, for which the inhibition in [1] is 31.9%; in experiment [2], 7.46%; in experiment [3] it was 4.84%; in experiment [4], 6.83%; in experiment [5] it was 9.22%; in experiment [6], 3.76%. In addition, the inhibition was 20.5% in experiment [7]; 0.38% in experiment [8]; 0.29% in experiment [9]; 0.72% in experiment [10]; -1.05% in experiment [11]; -1.76% in experiment [12]. Moreover, the inhibition in experiment [13] was 4.09%; in experiment [14] it was 3.92%; in experiment [15] it was 4.65%; in [16] it was 9.41%; in experiment [17] it was 44.4%; in experiment [18], -0.82%. Further, the inhibition in experiment [19] was 0.92%; in [20], 4.49%.
On to `CCc1nccc2c1nc(-c1nonc1N)n2CC`, for which the inhibition in experiment [1] is 13.1%; in experiment [2], -3.47%; in experiment [3], 4.96%; in [4], 3.74%; in experiment [5] it was 5.33%; in experiment [6], -0.62%. The inhibition is 10.1% in experiment [7]; -1.58% in experiment [8]; -3.49% in experiment [9]; -1.01% in [10]; 10.7% in [11]; 1.47% in experiment [12]. Further, the inhibition in experiment [13] is 5.82%; in experiment [14], 2.53%; in experiment [15], 5.08%; in experiment [16] it was 0.71%; in experiment [17], -5.44%; in experiment [18], -0.52%. For the same compound, the inhibition in experiment [19] is -0.83%.
Regarding `Fc1ccc(-c2ncn(C3CCNCC3)c2-c2ccnc(Oc3ccc(Oc4ccccc4)cc3)n2)cc1`, the inhibition in experiment [1] is 4.3%; in experiment [2] it was 0.16%; in [3] it was 0.94%; in experiment [4], 12.1%; in experiment [5] it was 11%; in experiment [6], 10.9%. Also, the inhibition in experiment [7] was 15.3%; in [8], -1.67%; in experiment [9], -1.36%; in experiment [10] it was 0.87%; in experiment [11] it was 3.37%; in experiment [12] it was 7.61%. For the same compound, the inhibition came to 3.11% in experiment [13]; 3.79% in experiment [14]; 4.32% in experiment [15]; 2.72% in [16]; 0.92% in [17]; 0.73% in experiment [18]. In addition, the inhibition was found to be 1.8% in experiment [19] and 3.4% in experiment [20].
Consider `NCc1ccc(-n2c(-c3nonc3N)nc3cnccc32)cc1`, for which the inhibition in experiment [1] was 7.16%; in experiment [2], 2.95%; in [3] it was 2.64%; in experiment [4], 15.3%; in experiment [5], 33%; in experiment [6], 9.83%. In addition, the inhibition was 9.77% in experiment [7]; -2.58% in experiment [8]; -2.9% in [9]; -3.99% in experiment [10]; -0.51% in [11]; 4.69% in [12]. The inhibition in experiment [13] worked out at 4.95%; in experiment [14], 2.68%; in experiment [15], 3.28%; in experiment [16] it was 5.04%; in [17] it was 3.5%; in [18] it was 1.93%. Besides, the inhibition was found to be 5.77% in experiment [19] and 1.82% in [20].

As usually defined, the inhibition is the change of the read-out against control, counted positive when it falls.
